# Reference: the supplement of paper PMC6555819
# Assays:
# Experiment in all cases: PBM binding z-score (relative to random genomic background probes); higher = stronger binding; sequences stand for … in GC…GCGATTGACAGCGTAGAATGAAGG
# [1] = tested on: FXR:RXRa (NR concentration 270 nM, RXRa partner concentration 90 nM)
# Outline: (§1)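 Scanned fluorescence from custom Agilent 4×180K protein-binding microarrays was regression-normalized. Binding z-scores use random background probes as reference. Ligand-free nuclear receptor dimers were incubated on the arrays for 1 h and detected with antibodies against each partner (one per run).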
# [2] = tested on: LXRa:RXRa (NR concentration 270 nM, RXRa partner concentration 90 nM)
# Outline: as §1
# [3] = tested on: LXRa homodimer (NR concentration 270 nM)
# Outline: as §1
# [4] = tested on: LXRb:RXRa (NR concentration 270 nM, RXRa partner concentration 90 nM)
# Outline: as §1
# [5] = tested on: LXRb homodimer (NR concentration 270 nM)
# Outline: as §1
# [6] = tested on: PPARa:RXRa (NR concentration 270 nM, RXRa partner concentration 90 nM)
# Outline: as §1
# [7] = tested on: PPARg:RXRa (NR concentration 180 nM, RXRa partner concentration 90 nM)
# Outline: as §1
# [8] = tested on: PPARg:RXRa 270nM:90nM, anti-RXR (NR concentration 270 nM, RXRa partner concentration 90 nM)
# Outline: as §1
# [9] = tested on: PPARg:RXRa 30nM:10nM, anti-RXR (NR concentration 30 nM, RXRa partner concentration 10 nM)
# Outline: as §1
# [10] = tested on: PPARg:RXRa 90nM:30nM, anti-RXR (NR concentration 90 nM, RXRa partner concentration 30 nM)
# Outline: as §1
Sequence,PBM binding z-score [1],PBM binding z-score [2],PBM binding z-score [3],PBM binding z-score [4],PBM binding z-score [5],PBM binding z-score [6],PBM binding z-score [7],PBM binding z-score [8],PBM binding z-score [9],PBM binding z-score [10]
ATACCAAGATGATCGTGAGGTCGTTGATACTAAC,1.11,0.576,0.456,0.892,0.0732,0.598,0.48,-0.158,0.129,-0.00184
AGAATGAGGTTATACGTAGATCCGGGAAGAAAGT,1.84,1.4,-0.0656,1.27,-0.0516,3.09,1.65,2.1,0.93,1.68
CGTCCAAGGTCAGAGCGGTCAGTGAATGCCGAGT,4.97,4.15,1.27,2.69,-0.231,3.86,1.33,2.69,0.148,1.42
ACTAGTTGGTCAGCTGAGGTTACACACAATTCGG,1.56,0.761,0.139,1.29,0.188,1.42,0.989,0.496,0.134,0.586
GGAACGAGGGCATTCGAGTTGTTAGCATGGCGAT,0.97,0.548,-0.561,-0.135,-0.712,1.18,0.562,0.571,-0.377,0.0631
ACTTACGGGTCAACGAGGTTATATCACGCGTATA,6.93,5.07,1.5,4.54,1.09,5.82,5.28,4.92,2.11,3.79
TCTCGAAGGACACGAAGGTCAGAGCTTTCCAGAG,1.04,1.12,-0.125,1.03,-0.73,1.91,0.515,1.8,2.96,2.27
TAGCCTAGGTCATCCAGGGGCCAGTATAGAAAGC,4.4,3.37,0.176,2.82,0.318,3.66,2.57,2.47,0.738,1.52
ATAATGAGGTTATTAAGATCAGGGAATTGCGGTC,1.9,2.12,0.684,1.48,1.07,2.81,1.91,2.14,0.859,1.5
TGAAAGAGGTTATAAGATCAGGGAACGTTGCAAA,2.03,1.91,-0.395,1.33,-0.331,2.91,1.11,1.46,0.81,1.12
ATCTCTAGATAAAGTTCAGTGAAAGATCGATAGA,0.465,1.1,1.05,0.684,0.314,1.48,2.39,3.45,1.46,3.1
TCATATAGGTAAATGCTAGGTGAAAGTACGATCT,1.24,0.992,0.296,0.731,0.0256,1.6,1.69,2.52,3.66,3.19
AGTCAAAGTTCAGGACGAGGTAACGGAAAGCACG,3.52,3.93,0.925,1.77,0.134,3.46,4.45,4.88,1.83,3.87
AATACAGGGTCACTAGGGCAGAGTAGGTACGAAT,6.65,5.17,1.38,4.23,1.51,5.86,8.85,6.78,3.79,6.46
CGAACTAGGTCCAGGACAGTGAATCTCCGCACGC,-0.204,-0.571,-0.353,-0.95,-0.661,-0.195,0.3,-0.587,-0.632,-0.449
TCAGACAGGTGAAGGTAAATCAGGTACGCAGTCG,1.69,1.37,0.109,1.11,0.081,1.6,0.829,2.39,4.45,3.31
ATCGAAAGTTCGACGAGGTGAGTATACACCGTTT,0.939,0.833,-0.161,0.494,0.233,1.18,0.693,0.561,0.0902,0.117
ATCGCTAGGTAAAGTTCAGTGAAAGATCGATAGA,0.349,1.22,0.609,0.692,-0.361,1.81,1.85,3.26,1.49,2.75
ATATGAAGGTTAGCTGGGGTCATTCAGACTAGGC,5.27,6.28,3.34,5.36,1.06,4.7,2.43,3.52,1.14,2.37
AGTCAAAGTTCAGGATGAGGTAACGTAAAGCACG,4.14,3.93,1.07,2.02,0.238,3.58,4.66,4.92,2.26,3.84
ATCTCTAGGTAACAAGTTCAGCGAAAGAGAGGAC,0.684,0.959,0.732,0.934,1.33,2.01,1.88,2.43,0.884,2.22
AGAATGAGGTTACCAAAGATCATGGAAACGCTTG,2.05,6.75,-0.149,3.98,-0.29,3.63,2.88,2.95,1.11,2.19
TCTAGTTGGTCACTGAGGTCACACACGACGGGTA,4.03,3.64,2.55,3.59,0.98,4.32,3.24,3.98,3.27,3.68
AGAACGAGGGCACGCTGAATTGATAGCAGAGTAG,0.635,0.375,-0.408,0.0938,-0.694,1.92,2.24,2.02,0.73,1.04
